Reference: article PMC12136788
The full ranking holds about 24,000 sequences; the median of “enrichment r” is about 0.99, and the highest 2% start at about 3.7. Many of the other results were omitted from the sample, so the highest values are more common in it than they were.

T1: UNK ZnF1-3 (human, UniProt Q9C0B0 31-174)
T1 sequence: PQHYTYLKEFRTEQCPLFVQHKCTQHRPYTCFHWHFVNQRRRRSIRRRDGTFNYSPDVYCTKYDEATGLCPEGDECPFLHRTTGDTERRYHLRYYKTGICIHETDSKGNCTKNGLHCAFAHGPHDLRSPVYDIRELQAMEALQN

B1: chr1:150192712:150192713:-_ENSG00000143401_ENST00000314136|hu_hu|motif|central (ssRNA)
RNA: GGGAGUUCUACAGUCCGACGAUCGCACCAUACUACACCUGUGUAAAAGUGAUCAUGUUUUAAUUAUGGGCUAAAAAUGACGGAUACAGUAAGCUUGAAUUUAAAAAAUUAAGUCUAAAUAAAUUGCUAGGGAAUUCCACAAUGCAACAGAGGAUUGAGCAUCA
B2: chr4:25749455:25749456:-_ENSG00000091490_ENST00000264868|hu_hu|hu_hu_hu_mus_False|8_68 (ssRNA)
RNA: GGGAGUUCUACAGUCCGACGAUCGCACUAUGACCUCUAGAAAAAUCCACAGGGGGAAAAAAUGUAAACCAAUUUACAAUGUUAUCGCCUUCCCUGUGUGUGGAGUGUUUGUCUCAAGGCUCCUUCUUGCCUUAUAAUUUGGGACAACAGAGGAUUGAGCAUCA
B3: chr4:144460044:144460045:+_ENSG00000153147_ENST00000283131|hu_mus|hu_hu_hu_mus_False|18_68 (ssRNA)
RNA: GGGAGUUCUACAGUCCGACGAUCACGGUCCAUAGCCUGAAGAUCAACUUGCGGAUUCCAAUCUGAGUCAUACAAAAUGACUACAUCAGCAGUUGCAAGAUUGAUGCCCAGACCACCAGCACGCGUGCUUAGCAUAAAUACAAACAACAGAGGAUUGAGCAUCA
B4: 47062174_47062422_1437_CDS_ENSG00000130985_ENST00000335972|human|control|control (ssRNA)
RNA: GGGAGUUCUACAGUCCGACGAUCGACCUCUUUGUCCUCAGGGAGACACUCAAGGGCAUCAAAGUAUAGCCACUGCAUGAUGGGCAUGAACUUCCCGGAGCAGGCCUUCAUGACUUCCUGGGCAGCCAGGCCCCCAAUGAAGGCCAACAGAGGAUUGAGCAUCA
B5: 91300164_91300284_179_3pUTR_ENSMUSG00000038459_ENSMUST00000117085|mouse|control|control (ssRNA)
RNA: GGGAGUUCUACAGUCCGACGAUCCCGCCGGGGCGGGCGCGGGGGUCGCCGCGGGAGCGGGCGCGCGCUGCUCGGGCGCCAGCACCGUGUAGGUGGGUUCGGGCGGCAGGAAGGCCAGCUUGGCGGCGAUGCGGCUCGGACAAGCAACAGAGGAUUGAGCAUCA
B6: 126416003_126416123_291_3pUTR_ENSMUSG00000078429_ENSMUST00000105256|mouse|control|control (ssRNA)
RNA: GGGAGUUCUACAGUCCGACGAUCAGGCGGCCUGCACAGAGGGCGGGCGGGCCAGGCGGCGGCUUCCCCGGUGCCCCCAGCCCCGAUCCCCCGGUGGCAGCUCCGGGCUCCUCAGUUUGGGUCCAACAUGGAGAAUCCGGAGCGCAACAGAGGAUUGAGCAUCA
B7: chr7:133967480:133967481:+_ENSMUSG00000058966_ENSMUST00000079423|mus_mus|FALSE|FALSE (ssRNA)
RNA: GGGAGUUCUACAGUCCGACGAUCAGGGAGUUGGAGGUGAAGAAGGGAUUGCCAAGCCAGAAAGGGAGAGAGAAAGAGGGAGGGGGAGGCACAAAGGGGCCAGGGCGGGGACAGGAUGGGACAAGAGGACCAGUUCAGGGCAAGCAACAGAGGAUUGAGCAUCA
B8: chr9:123912698:123912699:+_ENSG00000119397_ENST00000373850|hu_hu|FALSE|FALSE (ssRNA)
RNA: GGGAGUUCUACAGUCCGACGAUCAUGGUGUUCAGGGACGUUGCAAUGCAGCACACCCAUAGGGAUGAAGGGGAUGGAGAAGUUGGGGGGUGGAGGCCCAUACACCAUGGGGGCCCCAGCAGGAGGUGGGCCAUAAACAACAGUCAACAGAGGAUUGAGCAUCA
B9: chr6:30691630:30691631:+_ENSG00000196230_ENST00000327892|hu_hu|FALSE|FALSE (ssRNA)
RNA: GGGAGUUCUACAGUCCGACGAUCAGCUCGAUACUGCUGGCUUCCACGGCUGGUGAGAGGGGCAAAGCCAGGCAUAAAGAAAUGGAGACGUGGGAAGGGGACCAUGUUGACUGCCAACUUGCGGAGGUCAGCAUUGAGCUGGCCCAACAGAGGAUUGAGCAUCA
B10: chr6:35489678:35489679:-_ENSMUSG00000029840_ENSMUST00000031866|mus_hu|FALSE|FALSE (ssRNA)
RNA: GGGAGUUCUACAGUCCGACGAUCAGAAGAUGAGGAGGCGGUGGCAGCAGCAAGCGGAUGCCGCCGGGCGAGAGGGAGGCAGGGCCGCGCGAAGCCGGAGAGGAGAAGAAGAGAAGGAGGGUUAGGCUGCCAGGCGGGCGAGGCCAACAGAGGAUUGAGCAUCA
B11: 86322860_86322980_198_3pUTR_ENSG00000135018_ENST00000376395|human|control|control (ssRNA)
RNA: GGGAGUUCUACAGUCCGACGAUCCUUCCUCCUCCCUGCCCCUUCCCCCACGUCCCUUCGCCGGCGCCGCGCGGAGCACGCCGGGUAACGCGCCUGGCGGCGUCGCCGAGUCAUCCCCGGCUGGCGCGACUUUGAGCUCAGCCUCAACAGAGGAUUGAGCAUCA
B12: chr2:180329438:180329439:+_ENSMUSG00000049401_ENSMUST00000029087|mus_hu|FALSE|FALSE (ssRNA)
RNA: GGGAGUUCUACAGUCCGACGAUCCUCUGAGGCACUCUGAGGGCCUGGCUCUGUGGGCGGCUGCUCCCGCCGGCUCAGCUCCAGCUUCCUCUUCUUGCUCUCUUUGGGGCUUAAGGGCUCCGGCCUAUCUUCCCCGUGGCCCCCCAACAGAGGAUUGAGCAUCA
B13: 62352434_62352554_269_CDS_ENSMUSG00000018509_ENSMUST00000018653|mouse|control|control (ssRNA)
RNA: GGGAGUUCUACAGUCCGACGAUCCUGCUCCCCCAGGUCGAGCGCCGACACCGAGGCGGCGGGGGUGACCGCCGGCGGUGGCUCCUCGGCGGCCGCCUCCUGGGCCCGCGGCGGUGGCUUGGGCCGCGGCUUUGCCGACGGCUGCAACAGAGGAUUGAGCAUCA
B14: 98346538_98346658_211_5pUTR_ENSG00000077147_ENST00000371142|human|control|control (ssRNA)
RNA: GGGAGUUCUACAGUCCGACGAUCCAGCCACAGCGCGGCGGCCGCCGCCACGCCAAGAGCGCCAGGCAGCGGCCUCAUCCUCCGCGCCCCUCCGGCCCGGAGCCGGCUCACCGACUCCUCCUCCCGCCGCCGCCUCCUCCGCCGCAACAGAGGAUUGAGCAUCA
B15: 132387670_132387790_77_5pUTR_ENSG00000170606_ENST00000304858|human|control|control (ssRNA)
RNA: GGGAGUUCUACAGUCCGACGAUCGGUACUGCAACCGAGAGCGCUGCUCAGGCCGGCUCCGGCUCAGUGGCCGCAGAGGAGGCGCCGGUAGCGGGGGCGGAGAAGAUCUCGAAAGAUCUCGUUGCGACGAGAGCGGAGCCGCAGCAACAGAGGAUUGAGCAUCA
B16: 44991723_44991843_1432_CDS_ENSMUSG00000038518_ENSMUST00000173246|mouse|control|control (ssRNA)
RNA: GGGAGUUCUACAGUCCGACGAUCCUGAGCAGACCGAUGCGAAGGGGGAGGUUGGUGGUUGGCAGCAAGUCCCUUGGCAGAGGAAGCCGCAGCCGAGGCGGCCGUGGGCUGAGCCCCUGAAGCCUGUUCUCUCCGGCUGUCUGCCAACAGAGGAUUGAGCAUCA

Molecular target: T1, UNK ZnF1-3
Experiment: nsRBNS (natural sequence RNA bind-n-seq); RBNS binding buffer (assumed for nsRBNS): 25 mM Tris pH 7.5, 150 mM KCl, 3 mM MgCl2, 0.01% Triton X-100, 500 ug/ml BSA, 20 U/ml SUPERase-In, 4 C; UNK is unkempt and MSI1 is Musashi-1; names of the RNAs are library labels; protein concentration not given here; high values mean tight binding

Row | Binder | binding signal [enrichment R]
1 | B1 | 5.11
2 | B2 | 0.719
3 | B3 | 1.01
4 | B4 | 1.06
5 | B5 | 0.777
6 | B6 | 2.26
7 | B7 | 5.53
8 | B8 | 1.48
9 | B9 | 1.75
10 | B10 | 3.69
11 | B11 | 0.759
12 | B12 | 0.81
13 | B13 | 4.47
14 | B14 | 5.42
15 | B15 | 1.09
16 | B16 | 1.39
